Test results: PubChem BioAssay (NCATS)
Where “and” joins values, the source holds several entries; their conditions need not be identical. Equal values may be shown once. Results filed as inconclusive are left out. A call without a number means that no potency is given here. Calls of active or inactive are those of the source. Unless noted, calls come from the whole dose curve; as a rule, active = well fitted curve in the direction sought with a large enough effect; inconclusive = small, poorly fitted or top-dose-only effect, or another doubt; inactive = no such curve, though single readings can be large; an effect the other way counts as inactive or inconclusive.

Tests used:
[1] = Natriuretic polypeptide receptor (hNpr1) antagonism - Pilot counterscreen GloSensor control cell line (AID 1347045; calls by dose curve; note: potency is the fitted concentration of half-maximal effect)
Method in brief: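 Control counterscreen: luciferase cGMP-biosensor HEK293 cells (no Npr1) received compound for 30 min at room temperature after GloSensor substrate loading. Luminescence was measured before and 20 min after soluble guanylyl cyclase activation by 50 uM nitroprusside.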

[2] = molecular target: Atrial natriuretic peptide receptor 1 (Homo sapiens) (UniProt P16066); assay: Natriuretic polypeptide receptor (hNpr1) antagonism - Pilot screen (AID 1347049; calls by dose curve;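 note: HEK293 cells with hNpr1 and GloSensor cGMP luciferase stimulated by 0.1 nM hNppA; agonist-evoked cGMP luminescence read 20 min after hNppA addition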; note: potency is the fitted concentration of half-maximal effect)
Chain of Atrial natriuretic peptide receptor 1 (Homo sapiens) (P16066 whole entry, looked up): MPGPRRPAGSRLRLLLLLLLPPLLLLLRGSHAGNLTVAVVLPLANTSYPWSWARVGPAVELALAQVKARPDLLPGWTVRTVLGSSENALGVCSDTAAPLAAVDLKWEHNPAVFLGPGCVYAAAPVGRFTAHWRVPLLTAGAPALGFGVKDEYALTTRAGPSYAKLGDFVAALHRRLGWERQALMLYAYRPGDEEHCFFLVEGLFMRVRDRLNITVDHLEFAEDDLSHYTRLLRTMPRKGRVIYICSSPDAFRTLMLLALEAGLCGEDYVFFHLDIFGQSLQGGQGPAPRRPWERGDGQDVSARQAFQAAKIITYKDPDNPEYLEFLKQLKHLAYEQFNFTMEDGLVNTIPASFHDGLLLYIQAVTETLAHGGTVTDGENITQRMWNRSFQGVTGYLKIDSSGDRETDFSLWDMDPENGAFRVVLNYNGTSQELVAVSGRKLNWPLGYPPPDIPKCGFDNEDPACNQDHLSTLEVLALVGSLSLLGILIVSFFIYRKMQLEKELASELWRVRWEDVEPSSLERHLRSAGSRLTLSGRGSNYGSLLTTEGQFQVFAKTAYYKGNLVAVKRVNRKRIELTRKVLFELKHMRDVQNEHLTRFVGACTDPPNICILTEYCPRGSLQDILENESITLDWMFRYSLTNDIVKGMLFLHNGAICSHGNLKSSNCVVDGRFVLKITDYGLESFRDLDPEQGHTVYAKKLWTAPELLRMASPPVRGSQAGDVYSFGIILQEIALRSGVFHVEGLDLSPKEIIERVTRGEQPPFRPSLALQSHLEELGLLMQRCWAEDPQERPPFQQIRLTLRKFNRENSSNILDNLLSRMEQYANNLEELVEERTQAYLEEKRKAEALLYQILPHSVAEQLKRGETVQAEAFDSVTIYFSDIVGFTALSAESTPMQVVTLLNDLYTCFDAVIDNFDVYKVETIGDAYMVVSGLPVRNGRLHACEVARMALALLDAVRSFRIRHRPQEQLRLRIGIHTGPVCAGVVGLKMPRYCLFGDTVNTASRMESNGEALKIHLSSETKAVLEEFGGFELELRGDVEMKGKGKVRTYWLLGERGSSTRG
Method in brief: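 Receptor antagonism read as cGMP-dependent luminescence in hNpr1/pGS-40F HEK293 cells: pre-read after 30 min compound exposure, post-read 20 min after hNppA agonist at 0.1 nM final, all at room temperature, protected from light; A-71915 titration as control.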

[3] = molecular target: Atrial natriuretic peptide receptor 2 (Homo sapiens) (UniProt P20594); assay: Natriuretic polypeptide receptor (hNpr2) antagonism - Pilot subtype selectivity assay (AID 1347050; calls by dose curve; note: potency is the fitted concentration of half-maximal effect)
Chain of Atrial natriuretic peptide receptor 2 (Homo sapiens) (P20594 whole entry, looked up): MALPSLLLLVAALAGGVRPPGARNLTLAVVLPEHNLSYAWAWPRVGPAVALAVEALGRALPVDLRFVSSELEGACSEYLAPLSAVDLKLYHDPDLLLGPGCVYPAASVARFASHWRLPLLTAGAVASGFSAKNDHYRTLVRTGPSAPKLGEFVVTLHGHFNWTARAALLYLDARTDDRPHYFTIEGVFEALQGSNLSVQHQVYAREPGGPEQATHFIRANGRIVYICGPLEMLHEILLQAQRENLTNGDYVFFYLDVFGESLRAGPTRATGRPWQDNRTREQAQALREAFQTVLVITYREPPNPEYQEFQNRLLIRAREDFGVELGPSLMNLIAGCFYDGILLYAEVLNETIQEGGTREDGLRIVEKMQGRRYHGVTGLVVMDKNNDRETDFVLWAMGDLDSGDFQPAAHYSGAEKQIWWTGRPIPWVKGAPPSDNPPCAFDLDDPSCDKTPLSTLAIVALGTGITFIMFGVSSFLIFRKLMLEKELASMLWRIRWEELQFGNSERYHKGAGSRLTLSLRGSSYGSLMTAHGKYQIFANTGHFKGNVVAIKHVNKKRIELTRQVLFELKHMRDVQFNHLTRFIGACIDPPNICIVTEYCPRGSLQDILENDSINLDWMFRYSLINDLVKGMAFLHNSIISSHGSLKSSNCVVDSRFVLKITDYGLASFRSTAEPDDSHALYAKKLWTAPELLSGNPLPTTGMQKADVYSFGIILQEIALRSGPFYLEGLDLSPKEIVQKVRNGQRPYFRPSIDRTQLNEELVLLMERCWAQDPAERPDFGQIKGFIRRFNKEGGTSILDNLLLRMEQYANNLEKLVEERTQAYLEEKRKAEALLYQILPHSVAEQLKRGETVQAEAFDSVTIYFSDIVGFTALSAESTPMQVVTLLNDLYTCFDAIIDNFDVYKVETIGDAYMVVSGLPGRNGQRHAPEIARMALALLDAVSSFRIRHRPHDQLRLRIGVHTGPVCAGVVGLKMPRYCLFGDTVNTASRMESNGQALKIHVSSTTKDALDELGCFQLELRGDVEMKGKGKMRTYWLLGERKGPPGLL
Method in brief: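 Antagonist mode: compounds (LOPAC1280, seven 1:5 dilutions) added 30 min before 1 nM hNppC stimulation of hNpr2-HEK293 cGMP-sensor cells; luminescence read before and 20 min after agonist at ambient temperature.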

[4] = NS1 protein of Zika virus - qHTS assay to identify small molecule inhibitors in human HEK 293 cells (AID 1347053); note: nearly all actives have a fitted effect of over 55% in size; note: potency is the fitted concentration of half-maximal effect
Method in brief: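 Read-out is a two-antibody TR-FRET for ZIKV NS1, normalized between uninfected cells and infected cells. Compound added 1 h before MR766 infection at MOI 0.5; human HEK 293 cells incubated 24 h, 37 C.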

[5] = molecular target: T1, Tyrosine-protein phosphatase non-receptor type substrate 1 (Homo sapiens) + Leukocyte surface antigen CD47 (Homo sapiens) (UniProt P78324+Q08722); assay: CD47-SIRPalpha protein protein interaction - LANCE assay qHTS validation (AID 1347057; active = well fitted curve in the direction sought with a large enough effect in the signal ratio, with a control signal flat, not every such curve was filed as active; the % refers to the signal ratio; note: series mostly up to about 38 µM)
T1 sequence (P78324 whole entry, looked up, the tested form may be a part): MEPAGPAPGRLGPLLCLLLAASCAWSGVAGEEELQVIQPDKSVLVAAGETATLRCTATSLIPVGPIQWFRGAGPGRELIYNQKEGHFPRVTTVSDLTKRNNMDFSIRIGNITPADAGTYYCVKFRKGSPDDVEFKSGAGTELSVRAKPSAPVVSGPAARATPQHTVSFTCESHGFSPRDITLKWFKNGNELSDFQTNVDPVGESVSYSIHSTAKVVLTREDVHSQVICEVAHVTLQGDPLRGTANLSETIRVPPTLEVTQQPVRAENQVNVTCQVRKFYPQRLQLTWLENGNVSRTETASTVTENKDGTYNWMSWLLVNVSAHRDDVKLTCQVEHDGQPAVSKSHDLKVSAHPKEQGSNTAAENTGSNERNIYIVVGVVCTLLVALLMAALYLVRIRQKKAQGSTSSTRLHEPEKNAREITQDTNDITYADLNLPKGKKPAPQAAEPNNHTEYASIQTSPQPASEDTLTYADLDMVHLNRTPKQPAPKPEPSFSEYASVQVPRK
T1 sequence (Q08722 whole entry, looked up, the tested form may be a part): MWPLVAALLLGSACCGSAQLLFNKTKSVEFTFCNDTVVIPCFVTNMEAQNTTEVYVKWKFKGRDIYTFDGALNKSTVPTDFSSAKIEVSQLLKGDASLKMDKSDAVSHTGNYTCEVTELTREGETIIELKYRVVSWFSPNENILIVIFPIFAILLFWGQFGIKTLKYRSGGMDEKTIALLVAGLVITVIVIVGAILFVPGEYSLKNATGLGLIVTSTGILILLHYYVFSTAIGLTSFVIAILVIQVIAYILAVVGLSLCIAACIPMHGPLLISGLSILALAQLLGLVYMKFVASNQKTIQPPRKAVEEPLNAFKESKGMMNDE
Method in brief: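 Inhibition of soluble CD47/SIRPalpha ectodomain association by titrated compounds, measured as 665/615 nm time-resolved FRET ratio after sequential 30 min room-temperature incubations.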

[6] = molecular target: T1, Tyrosine-protein phosphatase non-receptor type substrate 1 (Homo sapiens) + Leukocyte surface antigen CD47 (Homo sapiens); assay: CD47-SIRPalpha protein protein interaction - Alpha assay qHTS validation (AID 1347059);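 note: bead proximity luminescence from CD47 binding SIRPalpha after compound preincubation with SIRPalpha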
Method in brief: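 AlphaScreen signal between CD47-His (12.5 nM) and biotin-SIRPalpha (25 nM) soluble extracellular domains, bead-captured via Ni-NTA and streptavidin. Compounds, in 7-point titrations, met SIRPalpha 30 min before CD47; PBS pH 7.4 with 0.05% IGEPAL.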

[7] = molecular target: Parathyroid hormone/parathyroid hormone-related peptide receptor (Homo sapiens) (UniProt Q03431); assay: qHTS for PTHR1 Agonists: Optimization Screen against the NCGC LOPAC library (AID 1347079);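 note: GloSensor cAMP luminescence in HEK-293 GP2 cells expressing human PTHR1 with IBMX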
Chain of Parathyroid hormone/parathyroid hormone-related peptide receptor (Homo sapiens) (Q03431 whole entry, looked up): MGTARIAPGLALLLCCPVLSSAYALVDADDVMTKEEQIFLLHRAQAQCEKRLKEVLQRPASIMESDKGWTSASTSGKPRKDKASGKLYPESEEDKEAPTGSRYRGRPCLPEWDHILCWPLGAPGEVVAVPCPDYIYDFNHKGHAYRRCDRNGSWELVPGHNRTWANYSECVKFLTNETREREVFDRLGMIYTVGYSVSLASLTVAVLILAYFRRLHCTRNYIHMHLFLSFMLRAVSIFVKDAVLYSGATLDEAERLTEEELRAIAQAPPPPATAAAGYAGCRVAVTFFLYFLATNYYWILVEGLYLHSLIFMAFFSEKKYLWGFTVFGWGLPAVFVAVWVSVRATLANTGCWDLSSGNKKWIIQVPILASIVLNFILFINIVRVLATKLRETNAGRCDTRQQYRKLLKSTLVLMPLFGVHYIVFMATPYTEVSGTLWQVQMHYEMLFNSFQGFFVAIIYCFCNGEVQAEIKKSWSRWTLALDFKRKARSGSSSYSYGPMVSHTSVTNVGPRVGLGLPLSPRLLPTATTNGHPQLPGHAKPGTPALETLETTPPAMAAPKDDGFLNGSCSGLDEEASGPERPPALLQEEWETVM
Method in brief: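 HEK-293 GP2 cells, PTHR1 + GloSensor cAMP; 3000 cells/well, o/n. Luciferin + IBMX 0.5mM each (stock), 1 hr 37C. Cpd titration, 1 hr 37C. Lum after 15 min RT. Ctrl M-PTH(1-15) top 10uM.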

[8] = qHTS of pediatric cancer cell lines to identify multiple opportunities for drug repurposing: Primary screen for TC32 cells (AID 1347089); note: nearly all actives have a fitted effect of over 60% in size
Method in brief: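 A viability screen of TC32 cells was run over 48 h, with primary MIPE doses spanning 0.78 nM–46 µM and NPC doses 0.59 nM–46 µM. ATP luminescence (CellTiter-Glo) served as the read-out.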

[9] = qHTS of pediatric cancer cell lines to identify multiple opportunities for drug repurposing: Primary screen for DAOY cells (AID 1347090); note: nearly all actives have a fitted effect of over 55% in size; note: potency is the fitted concentration of half-maximal effect
Method in brief: (§1)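 Cell viability, CellTiter-Glo luminescence; 500-1,000 cells/well, 8- or 11-point titration, 48 h compound exposure at 37 degrees C, 5% CO2. Controls: DMSO neutral, bortezomib 2.3 µM final as positive.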

[10] = qHTS of pediatric cancer cell lines to identify multiple opportunities for drug repurposing: Primary screen for A673 cells (AID 1347092); note: nearly all actives have a fitted effect of over 45% in size; note: potency is the fitted concentration of half-maximal effect
Method in brief: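 Titration-based qHTS on A673 cells: MIPE compounds spanned 11 points (0.78 nM to 46 µM final), NPC compounds 8 points (0.59 nM to 46 µM final). Viability after 48 h was measured by ATP luminescence.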

[11] = qHTS of pediatric cancer cell lines to identify multiple opportunities for drug repurposing: Primary screen for SK-N-MC cells (AID 1347093); note: potency is the fitted concentration of half-maximal effect
Method in brief: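 Metabolically active cells were quantified by ATP-dependent luminescence (CellTiter-Glo, 15 min at room temperature) following 48 h treatment. Cells had been plated at 500-1,000 per well and settled for 5 h beforehand.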

[12] = qHTS of pediatric cancer cell lines to identify multiple opportunities for drug repurposing: Primary screen for BT-37 cells (AID 1347094); note: potency is the fitted concentration of half-maximal effect
Method in brief: (§2)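 ATP-based luminescence (CellTiter-Glo) quantifies viability after a 48-hour exposure. Compounds are dosed across 8 or 11 final concentrations; DMSO and 2.3 µM bortezomib serve as controls.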

[13] = qHTS of pediatric cancer cell lines to identify multiple opportunities for drug repurposing: Primary screen for NB-EBc1 cells (AID 1347095); note: potency is the fitted concentration of half-maximal effect
Method in brief: as §2

[14] = qHTS of pediatric cancer cell lines to identify multiple opportunities for drug repurposing: Primary screen for U-2 OS cells (AID 1347096); note: nearly all actives have a fitted effect of over 50% in size; note: potency is the fitted concentration of half-maximal effect
Method in brief: (§3)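 Cells (500-1,000/well) rested 5 h, then received compounds for 48 h; metabolically active cells were measured by CellTiter-Glo luminescence. Final concentrations spanned up to 46 µM (MIPE, 11-point) or 0.59 nM-46 µM (NPC, 8-point) in primary screens, 11-point in follow-ups.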

[15] = qHTS of pediatric cancer cell lines to identify multiple opportunities for drug repurposing: Primary screen for Saos-2 cells (AID 1347097); note: nearly all actives have a fitted effect of over 40% in size; note: potency is the fitted concentration of half-maximal effect
Method in brief: as §2

[16] = qHTS of pediatric cancer cell lines to identify multiple opportunities for drug repurposing: Primary screen for SK-N-SH cells (AID 1347098); note: nearly all actives have a fitted effect of over 65% in size; note: potency is the fitted concentration of half-maximal effect
Method in brief: as §3

[17] = molecular target: T1, Tyrosine-protein phosphatase non-receptor type substrate 1 (Homo sapiens) + Leukocyte surface antigen CD47 (Homo sapiens); assay: CD47-SIRPalpha protein protein interaction - HTRF assay qHTS validation (AID 1347058; active = well fitted curve in the direction sought with a large enough effect in the signal ratio, not every such curve was filed as active; the % refers to the signal ratio; note: series mostly up to about 38 µM)
Method in brief: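 Soluble extracellular domains (6His-CD47, Avi-tag-biotinylated SIRPalpha) in PBS pH 7.4 with 0.05% IGEPAL CA-630. Compounds were preincubated 30 min at RT with CD47 and anti-His-Eu, then SIRPalpha and SAV-XL665 were added. TR-FRET 665/615 ratio.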

[18] = qHTS of pediatric cancer cell lines to identify multiple opportunities for drug repurposing: Primary screen for SJ-GBM2 cells (AID 1347091); note: potency is the fitted concentration of half-maximal effect
Method in brief: as §1

[19] = qHTS of pediatric cancer cell lines to identify multiple opportunities for drug repurposing: Primary screen for NB1643 cells (AID 1347099); note: nearly all actives have a fitted effect of over 50% in size; note: potency is the fitted concentration of half-maximal effect
Method in brief: as §2

[20] = qHTS of pediatric cancer cell lines to identify multiple opportunities for drug repurposing: Primary screen for LAN-5 cells (AID 1347100); note: potency is the fitted concentration of half-maximal effect
Method in brief: as §3

Compound	Potency [1]	Potency [2]	Potency [3]	Potency [4]	outcome [5]	Potency [6]	outcome [7]	Potency [8]	Potency [9]	Potency [10]	Potency [11]	Potency [12]	Potency [13]	Potency [14]	Potency [15]	Potency [16]	outcome [17]	Potency [18]	Potency [19]	Potency [20]
O=C1NC(=O)C(c2ccccc2[N+](=O)[O-])=C1Nc1ccc(O)c(Cl)c1	inactive	inactive	inactive	inactive	inactive	inactive	inactive	inactive	inactive	5.9 µM (active)	0.118 µM (active)	inactive	inactive	inactive	inactive	–	–	–	–	–
CC(=O)O[C@H]1C(=O)[C@@]2(C)C([C@H](OC(=O)c3ccccc3)[C@]3(O)C[C@H](OC(=O)[C@H](O)[C@@H](NC(=O)c4ccccc4)c4ccccc4)C(C)=C1C3(C)C)[C@]1(OC(C)=O)CO[C@@H]1C[C@@H]2O (stereo not given in full)	inactive	–	inactive	0.0066 µM (active)	–	–	inactive	–	–	0.001 µM (active)	0.001 µM (active)	–	–	–	–	inactive	–	–	–	–
COc1ccc2cc([C@H](C)C(=O)O)ccc2c1	inactive	inactive	inactive	inactive	inactive	inactive	–	inactive	inactive	–	inactive	inactive	inactive	inactive	inactive	inactive	inactive	inactive	inactive	inactive
NC(=NCc1ccccc1)NC(=O)c1nc(Cl)c(N)nc1N	inactive	inactive	inactive	inactive	inactive	inactive	inactive	inactive	18.7 µM (active)	5.9 µM (active)	1.18 µM (active)	inactive	–	inactive	inactive	inactive	–	inactive	9.35 µM (active)	–
COc1ccccc1N1CCN(CCN(C(=O)C2CCCCC2)c2ccccn2)CC1	inactive	inactive	inactive	inactive	inactive	inactive	inactive	inactive	–	inactive	inactive	inactive	6.62 µM (active)	inactive	inactive	inactive	inactive	inactive	–	inactive
CCOC(=O)C(C)Oc1cccc2c(=O)n(CC(=O)Nc3ccc4c(c3)OCCO4)ccc12 (stereo not given)	inactive	inactive	inactive	inactive	inactive	inactive	inactive	–	–	7.43 µM (active)	–	inactive	–	inactive	inactive	inactive	inactive	inactive	–	inactive
CC1(C)C(=O)N(CCN2CCC(C(=O)c3ccc(F)cc3)CC2)c2ccccc21	inactive	inactive	inactive	inactive	inactive	inactive	inactive	inactive	–	inactive	10.5 µM (active)	inactive	inactive	–	inactive	–	–	–	–	inactive
CC(C)c1ccc2c(c1)c(SC(C)(C)C)c(CC(C)(C)C(=O)O)n2Cc1ccc(Cl)cc1	13.1 µM (active)	inactive	inactive	inactive	inactive	inactive	inactive	inactive	23.5 µM (active)	–	8.33 µM (active)	27.3 µM (active)	–	inactive	29.6 µM (active)	–	inactive	20.9 µM (active)	16.6 µM (active)	–
Cc1cccc(-c2[nH]ncc2-c2ccc3ncccc3n2)n1	–	–	–	inactive	inactive	inactive	–	inactive	inactive	inactive	inactive	–	–	inactive	inactive	inactive	inactive	inactive	inactive	–
NNc1nncc2ccccc12	–	inactive	inactive	inactive	–	–	inactive	inactive	inactive	inactive	inactive	inactive	inactive	inactive	inactive	inactive	inactive	inactive	inactive	–
C[C@H](Cc1ccc(O)c(O)c1)[C@@H](C)Cc1ccc(O)c(O)c1	–	inactive	inactive	inactive	inactive	inactive	inactive	–	–	–	11.8 µM (active)	–	2.35 µM (active)	–	29.6 µM (active)	inactive	inactive	–	14.8 µM (active)	10.5 µM (active)
CCN(CC)C(=S)SSC(=S)N(CC)CC	3.29 µM (active)	2.39 µM (active)	5.21 µM (active)	8.33 µM (active)	inactive	inactive	inactive	–	11.8 nM (active) and 49.5 nM (active) and 133 nM (active)	11.8 nM (active) and 19.7 nM (active)	18.7 nM (active) and 49.5 nM (active) and 119 nM (active)	24.3 nM (active) and 815 nM (active)	–	0.0743 µM (active)	13.2 nM (active) and 62.4 nM (active) and 211 nM (active)	0.114 µM (active)	inactive	4.69 µM (active)	83.3 nM (active) and 124 nM (active) and 668 nM (active)	23.5 nM (active) and 39.4 nM (active)
O=C1c2c(O)cc(O)cc2OC(c2ccc(O)c(O)c2)C1O (stereo not given)	inactive	inactive	inactive	inactive	inactive	inactive	inactive	inactive	inactive	–	4.69 µM (active)	inactive	inactive	–	–	30.4 µM (active)	inactive	inactive	–	–
